Assay results: PubChem BioAssay (NCI)
Several values for one entry are separate records, joined by “and”; a condition that tells them apart may be missing. Equal values may be shown once. The panel holds about 79,000 compounds, 15% with a hit somewhere; the sample as a whole holds those more often. The source holds several records for some structures; these can differ, active in one and inactive in another. Activity calls are given as the source filed them. Rule as the data show it: active = growth inhibition above about 70%; inactive = the rest.

What was measured:
[1] = NCI Yeast Anticancer Drug Screen. Data for the rad50 strain (AID 155);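 also: 0% = growth of vehicle-only cultures of the same strain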; conditions: S. cerevisiae rad50 strain growth inhibition, stronger effect = higher value
Summary of the method: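 Relative growth inhibition (compound vs vehicle) was measured in yeast with a defined repair-gene alteration.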

[2] = NCI Yeast Anticancer Drug Screen. Data for the mec2-1 strain (AID 157); conditions: S. cerevisiae mec2-1 strain, stronger effect = higher value
Summary of the method: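 Test agents were screened against the mec2-1 yeast strain, with defined DNA repair or cell cycle alteration. Growth was scored as inhibition against vehicle-only controls.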

[3] = NCI Yeast Anticancer Drug Screen. Data for the sgs1 mgt1 strain (AID 161);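 also: 0% = growth of cultures given vehicle only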; conditions: S. cerevisiae sgs1 mgt1 strain, stronger effect = higher value
Summary of the method: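 Read-out: growth inhibition vs vehicle controls. Cells: mutant yeast strain deficient in DNA damage repair.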

[4] = NCI Yeast Anticancer Drug Screen. Data for the cln2 rad14 strain (AID 165);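 also: 0% = growth equal to vehicle treated cultures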; conditions: S. cerevisiae cln2 rad14 strain, stronger effect = higher value
Summary of the method: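 Growth of compound-exposed yeast (cln2 rad14 genotype) measured and expressed as inhibition relative to vehicle.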

[5] = NCI Yeast Anticancer Drug Screen. Data for the bub3 strain (AID 167); conditions: S. cerevisiae bub3 mutant strain, stronger effect = higher value
Summary of the method: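 Screening used yeast with an engineered genetic alteration affecting cell cycle control. Compound-exposed cultures were compared with vehicle cultures, and reduced growth was taken as inhibition.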

[6] = NCI Yeast Anticancer Drug Screen. Data for the mlh1 rad18 strain (AID 175); conditions: S. cerevisiae mlh1 rad18 strain growth inhibition, stronger effect = higher value
Summary of the method: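 In this whole-cell yeast screen, a strain with altered DNA damage repair is challenged with compound, and its growth is measured against matched vehicle-treated controls.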

[7] = at 5.0 µM (retest, dose inferred, filed as 0.5)
[8] = at 50.0 µM (retest, dose inferred, filed as 5.0)

Measured: growth inhibition

CC(=O)OCC(OC(C)=O)C(OC(C)=O)C(OC(C)=O)C(OC(C)=O)C(/C=N/Nc1ccccc1)=N/Nc1ccccc1 (stereo not given)
87% (active) and -12% (inactive): [5]; [8]
86.3% (active) and 18.7% (inactive): [5]; at 50.0 µM
inactive: [1]; [7] 21% and -14% | [2]; [7] 4% and 1% | [2]; [8] 68% and -7% | [2]; at 50.0 µM 48.1% and 4.7% | [3]; [7] -12% and -18% | [3]; [8] 50% and 9% | [3]; at 50.0 µM 47.8% and 6.1% | [4]; [7] 23% and 0% | [4]; at 50.0 µM 44.4% and 29.6% | [5]; [7] 7% and -3% | [6]; [7] 26% and -3%
94.8% (active) and 57.6% (inactive): [1]; at 50.0 µM
93% (active) and -1% (inactive): [6]; [8]
95.2% (active) and 40.5% (inactive): [6]; at 50.0 µM
90% (active) and 4% (inactive): [1]; [8]
86% (active) and 1% (inactive): [4]; [8]

CC(=O)OCC1OC(n2c(C)c(C(C)=O)c(-c3ccco3)c(C#N)c2=S)C(OC(C)=O)C(OC(C)=O)C1OC(C)=O (stereo not given)
-4.95% (inactive) and 74.4% (active): [3]; at 50.0 µM
inactive: [1]; [7] -7% | [1]; [8] -3% | [1]; at 50.0 µM -9.45% and 32.2% | [2]; [7] 2% | [2]; [8] 1% | [2]; at 50.0 µM -26.9% and 56.2% | [3]; [7] 2% | [3]; [8] 13% | [4]; [7] 6% | [4]; [8] 22% | [4]; at 50.0 µM -13.6% and 40.8% | [5]; [7] -4% | [5]; [8] 9% | [5]; at 50.0 µM -25.4% and 42.4% | [6]; [7] -29% | [6]; [8] 12% | [6]; at 50.0 µM 3.55% and 45%

COc1cccc(OCCC#N)c1
inactive: [1]; [7] 2% | [1]; [8] 27% | [2]; [7] -1% | [2]; [8] 0% | [2]; at 50.0 µM 4.05% and 4.85% | [3]; [7] -1% | [3]; [8] 12% | [3]; at 50.0 µM -5.2% and 31.4% | [4]; [7] -7% | [4]; [8] -1% | [4]; at 50.0 µM -34.8% and 20.4% | [5]; [7] -6% | [5]; [8] -5% | [5]; at 50.0 µM -8.35% and -22.1% | [6]; [7] 4% | [6]; [8] 19% | [6]; at 50.0 µM -1.9% and 44.9%
-6.7% (inactive) and 72.8% (active): [1]; at 50.0 µM

CC(c1ccccc1)c1ccc(O)cc1 (stereo not given)
33.2% (inactive) and 81% (active): [2]; at 50.0 µM
active: [1]; [8] 73% | [6]; [8] 90%
53.2% (inactive) and 92.3% (active): [6]; at 50.0 µM
inactive: [1]; [7] 0% | [2]; [7] -3% | [2]; [8] 57% | [3]; [7] -1% | [3]; [8] 49% | [4]; [7] 0% | [4]; [8] 56% | [4]; at 50.0 µM 24.6% and 65.2% | [5]; [7] -9% | [5]; [8] 51% | [5]; at 50.0 µM 40.4% and 66.4% | [6]; [7] 0%
46.9% (inactive) and 86.5% (active): [1]; at 50.0 µM
6.55% (inactive) and 85.7% (active): [3]; at 50.0 µM

O=C(NNC(=O)c1ccccc1O)c1ccccc1O
active: [5]; at 50.0 µM 74.2%
inactive: [1]; [7] 4% | [1]; [8] 14% | [1]; at 50.0 µM 56.1% | [2]; [7] 2% | [2]; [8] 34% | [2]; at 50.0 µM 37.3% | [3]; [7] 8% | [3]; [8] 32% | [3]; at 50.0 µM 61% | [4]; [7] -4% | [4]; [8] -2% | [4]; at 50.0 µM 35.9% | [5]; [7] 2% | [5]; [8] 19% | [6]; [7] 5% | [6]; [8] 33% | [6]; at 50.0 µM 49.8%

Nc1nccnc1C(=O)O
inactive: [1]; [7] -166% | [1]; [8] -152% | [1]; at 50.0 µM -12.1% and 7.75% | [2]; [7] -49% | [2]; [8] -52% | [2]; at 50.0 µM 20.9% and 0.9% | [3]; [7] -63% | [3]; [8] -61% | [3]; at 50.0 µM -2.45% and 6.3% | [4]; [7] -59% | [4]; [8] -54% | [4]; at 50.0 µM 67.5% and 5.6% | [5]; [7] -74% | [5]; [8] -75% | [5]; at 50.0 µM 18.8% and -1.75% | [6]; [7] -145% | [6]; [8] -108% | [6]; at 50.0 µM 11.6% and 8.25%

CC(=O)Nc1nc(N)c2ncn(C3OC(C(O)CO)C(O)C3O)c2n1 (stereo not given)
inactive: [1]; [7] 0% | [1]; [8] 1% | [1]; at 50.0 µM 1.75% and -3.5% | [2]; [7] 0% | [2]; [8] 1% | [2]; at 50.0 µM 0.35% and -7.5% | [3]; [7] -3% | [3]; [8] -1% | [3]; at 50.0 µM 3% and 1.8% | [4]; [7] 1% | [4]; [8] 0% | [4]; at 50.0 µM 53.5% and -80% | [5]; [7] 1% | [5]; [8] 0% | [5]; at 50.0 µM -10.2% and 10.1% | [6]; [7] -1% | [6]; [8] 3% | [6]; at 50.0 µM 18.9% and -12.4%

OCc1ccccc1C(c1ccccc1)c1ccccc1
inactive: [1]; [7] 0% | [1]; at 50.0 µM 3.45% | [2]; [7] 9% | [2]; at 50.0 µM 64.7% | [3]; [7] -1% | [4]; [7] 8% | [4]; at 50.0 µM 5.85% | [5]; [7] 0% | [6]; [7] 6%
active: [1]; [8] 98% | [2]; [8] 99% | [3]; [8] 70% | [3]; at 50.0 µM 73% | [4]; [8] 98% | [5]; [8] 99% | [5]; at 50.0 µM 91% | [6]; [8] 94% | [6]; at 50.0 µM 84.1%

CN1CCCc2cc(/C=C\c3ccnc4ccccc34)ccc21
active: [1]; [8] 94% | [1]; at 50.0 µM 96% | [2]; [8] 97% | [2]; at 50.0 µM 97.1% | [3]; [8] 96% | [3]; at 50.0 µM 98.3% | [4]; [8] 94% | [4]; at 50.0 µM 93% | [5]; [8] 94% | [5]; at 50.0 µM 96.8% | [6]; [8] 96% | [6]; at 50.0 µM 97.4%
inactive: [1]; [7] -2% | [2]; [7] -10% | [3]; [7] -10% | [4]; [7] -6% | [5]; [7] -7% | [6]; [7] -21%

CC(=O)c1ccc(N)cc1
active: [1]; [8] 73% | [2]; [8] 100% | [5]; [8] 99% | [6]; [8] 96%
inactive: [1]; [7] 35% | [1]; at 50.0 µM 7.3% | [2]; [7] 50% | [2]; at 50.0 µM 15.3% | [3]; [7] 7% | [3]; [8] 52% | [3]; at 50.0 µM 26.8% | [4]; [7] 12% | [4]; [8] 39% | [4]; at 50.0 µM -1.3% | [5]; [7] 30% | [5]; at 50.0 µM -2.8% | [6]; [7] 62% | [6]; at 50.0 µM 20.1%

O=C1c2cccc(O)c2C(=O)c2c(O)cccc21
inactive: [1]; [7] 67% | [2]; [7] 28% | [2]; [8] 36% | [2]; at 50.0 µM 38.1% and 42.8% | [3]; [7] 21% | [3]; [8] 50% | [3]; at 50.0 µM 41.6% and 45.6% | [4]; [7] 18% | [4]; [8] 25% | [4]; at 50.0 µM 44.1% and -10.8% | [5]; [7] 24% | [5]; [8] 62% | [5]; at 50.0 µM 42.6% and 39.5% | [6]; [7] 42% | [6]; [8] 66% | [6]; at 50.0 µM 50.4% and 66.1%
55% (inactive) and 74.8% (active): [1]; at 50.0 µM
active: [1]; [8] 73%

C=CCOC(=O)c1ccc(C(=O)OCC=C)cc1
inactive: [1]; [7] -5% | [1]; [8] -77% | [1]; at 50.0 µM 50.6% | [2]; [7] -11% | [2]; [8] -32% | [2]; at 50.0 µM 52.2% | [3]; [7] -1% | [3]; [8] -13% | [4]; [7] 4% | [4]; [8] -26% | [4]; at 50.0 µM 39.4% | [5]; [7] 6% | [5]; [8] -53% | [5]; at 50.0 µM 44.8% | [6]; [7] 0% | [6]; [8] -41% | [6]; at 50.0 µM 64.3%
active: [3]; at 50.0 µM 78.5%

CC1=CC(C)=Nc2ccc(Cl)cc2N1
9.35% (inactive) and 75.1% (active): [6]; at 50.0 µM
inactive: [1]; [7] -2% | [1]; [8] 9% | [1]; at 50.0 µM -1.1% and 52% | [2]; [7] 2% | [2]; [8] 2% | [2]; at 50.0 µM 11.4% and 2.6% | [3]; [7] -4% | [3]; [8] -1% | [3]; at 50.0 µM -5.1% and 41% | [4]; [7] 1% | [4]; [8] 7% | [4]; at 50.0 µM -15.9% and -11.8% | [5]; [7] -2% | [5]; [8] -7% | [5]; at 50.0 µM -2.9% and 21.6% | [6]; [7] -2% | [6]; [8] 7%

C=C1C(=O)OC2C[C@@]3(C)CCC[C@H](C)C3=CC12 (stereo not given in full) (tested in a mixture with another compound)
active: [1]; [8] 97% | [1]; at 50.0 µM 85.2% | [2]; [8] 99% | [2]; at 50.0 µM 93% | [3]; [8] 99% | [3]; at 50.0 µM 93.1% | [4]; [8] 79% | [5]; [8] 97% | [5]; at 50.0 µM 92.5% | [6]; [8] 98% | [6]; at 50.0 µM 89.2%
inactive: [1]; [7] 15% | [2]; [7] 32% | [3]; [7] 27% | [4]; [7] 19% | [4]; at 50.0 µM 60.5% | [5]; [7] 5% | [6]; [7] 23%

CC(NC(=O)/C(C#N)=C/c1ccc2[nH]ccc2c1)c1ccccc1 (stereo not given)
inactive: [1]; [7] 0% | [2]; [7] 1% | [3]; [7] 16% | [4]; [7] 7% | [5]; [7] 3% | [6]; [7] -5%
active: [1]; [8] 94% | [1]; at 50.0 µM 86.2% | [2]; [8] 95% | [2]; at 50.0 µM 90% | [3]; [8] 93% | [3]; at 50.0 µM 88.8% | [4]; [8] 91% | [4]; at 50.0 µM 86.5% | [5]; [8] 94% | [5]; at 50.0 µM 86.2% | [6]; [8] 96% | [6]; at 50.0 µM 86.3%
